Screens from PubChem BioAssay.
Shiga toxin inh = blocks Shiga toxin action in Vero cells. Vero cells, Shiga toxin protein synthesis inhibition reporter. inhibition, % at 38.7 µM. hit rate 9.2% among 290,000. AID 2315; in the data active = inhibition mostly above about 28%, no sharp cut-off; inactive = mostly below about 43%; note: 0% is about no effect
HCV inhibitor = inhibitors of hepatitis C virus infection | Huh7.5.1 HCVcc-Cre infection, luciferase reporter, 44 h | Potency, µM (doses to about 41.8 µM), inactives show at the highest dose activity change, negative = inhibition, most hits filed as inhibitors | hit rate 3.4% among 340,000; active = well fitted inhibition curve with a large enough effect; inconclusive = small, poorly fitted or top-dose-only effect, or another doubt; inactive = no such curve, though single readings can be large or run the other way; note: potency is the fitted concentration of half-maximal effect; % is set by controls: 0 for no effect and ±100 for the full control effect
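1,000 cells/well; 4 h culture; + compound; + HCVcc-Cre (~0.5 moi); 44 h; luciferase substrate, RT 15 min; read 15 sec.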
Lassa entry inh = Lassa virus entry inhibition; Potency, µM (series often up to 37.9 µM), without a hit: at the highest dose activity change, negative = inhibition, actives largely listed as inhibitors; Lassa virus pseudotype entry inhibition, cell reporter; AID 540256; hit rate 1.2% among 300,000; calls by dose curve; tested in HEK293 cells; note: potency is the fitted concentration of half-maximal effect; % is set by controls: 0 for no effect and ±100 for the full control effect; nearly all actives have a fitted effect of over 50% in size
MARV entry inh = inhibitors of Marburg virus binding or cell entry; Marburg virus pseudotyped entry inhibition, cell reporter; Potency, µM (top dose mostly 37.8 µM), for inactives: top-dose activity change, negative = inhibition, most hits filed as inhibitors; hit rate 1.8% among 300,000; calls by dose curve; tested in HEK293 cells; note: potency is the fitted concentration of half-maximal effect; % is set by controls: 0 for no effect and ±100 for the full control effect
Cycloheximide cs = counter-screen hit for Shiga toxin inhibitors, cycloheximide | max response, % | cell reporter, cycloheximide protein synthesis inhibition counterscreen | AID 2314 | hit rate 12% among 300,000; in the data active = max response mostly above about 13%, no sharp cut-off; inactive = mostly below about 14%; note: read at 38.3 µM for the half of the compounds with a filed dose; 0% is about no effect
FMDV inh = blocks foot and mouth disease virus; FMDV antiviral cell-based qHTS; Potency, µM (series often up to 57.9 µM), for inactives: at the highest dose activity change, negative = inhibition, most hits filed as inhibitors; hit rate 1.2% among 410,000; AID 1159524; calls by dose curve; tested in HEK293T cells; note: read-out not given here; potency is the fitted concentration of half-maximal effect; % is set by controls: 0 for no effect and ±100 for the full control effect; nearly all actives have a fitted effect of over 45% in size
The depositor's hits bear a star; u = inconclusive; x = no result given; [ ] = dose if it differs, or a comment. Rows were chosen to be rich in hits. Some 13% of all compounds tested hit in one or more screens of this group.

SMILES | Shiga toxin inh | HCV inhibitor | Lassa entry inh | MARV entry inh | Cycloheximide cs | FMDV inh
CCOc1ccc2nc(N(Cc3ccccc3)C(=O)CCNC(C)=O)sc2c1 | 51* | -6% | -1% | 4% | 30* | 34%
O=c1cc(CSc2nnc(COc3ccccc3)o2)c2ccccc2[nH]1 | -7 | 12% | 23µM* | u | 6 | -24%
COc1ccccc1Oc1ccc(N/C=C/C(=O)c2ccco2)cc1 | 100* | u | u | 19%[46.1 µM] | 50* | -57%
CCOc1ccc(CNC(=O)Nc2ccccc2)cc1 | 48* | u | u | u | 22* | 49%
CCc1ccc(Nc2nc(N)nc(CSc3nc4ccccc4s3)n2)cc1 | 49* | -6% | 14%[46.1 µM] | -29%[46.1 µM] | 29 | -17%
O=C(COc1ccc(-n2cnnn2)cc1)Nc1ccc(F)c(Cl)c1 | x | u | 8%[46.1 µM] | 8%[46.1 µM] | x | -8%
Clc1ccc(-c2nsc(N3CCOCC3)n2)c(Cl)c1 | 72* | -6% | u | u | 34* | 19%
CCc1ccc(/C=N/NC(=O)Cc2cccn2C)cc1 | 51* | 10% | 5% | 8%[46.1 µM] | 29* | 2%
O=C(NCc1ccccc1)c1ccc(Oc2ccc(C(=O)NCc3ccccc3)cc2)cc1 | -2 | -14% | -14% | -22% | -3 | 0%
COC(=O)C1=C(C)N(CCCC(=O)O)C(=O)NC1c1ccccc1OS(=O)(=O)c1ccc([N+](=O)[O-])cc1 (centres undefined) | x | 7% | x | x | x | -14%
COc1cc(C)nc(NCc2ccccc2)n1 | 8 | -1% | 9% | 6% | 9 | 27%
COc1ccc(CN(C(=O)CN2C(=O)C(C)Oc3ccccc32)C2CCCC2)c(OC)c1 (centres undefined) | -20 | -5% | u | u | 9 | -24%
O=C(CN1C(=O)COc2ccc(S(=O)(=O)N3CCCC3)cc21)N1CCCC1 | -8 | 4% | x | x | 8 | -12%
O=C(c1noc2c1CCCC2)N1CCN(c2ccc(F)cc2)CC1 | 33 | 12% | -3% | u | -2 | -3%
CC(C)(C)NC(=O)C(=O)N/N=C/c1cccs1 | 67* | -1% | 7% | u | 37* | 54%
C[C@@H]1CN(C2CCN(S(=O)(=O)c3ccc4ccccc4c3)CC2)C[C@H](C)O1 | x | x | x | -29% | x | x
COc1ccc(C2CC(=O)c3c([nH]c(C(=O)OCCOc4ccccc4)c3C)C2)cc1OC (centres undefined) | x | x | -15%[46.1 µM] | u | x | u
CC1(C)Cc2c(sc(NC(=O)/C=C/C(=O)O)c2C#N)CO1 | 1 | 14% | x | x | -2 | -2%
O=C(Nc1cccnc1)c1cc(-c2ccccc2)on1 | 23 | 12% | 5% | -12% | 13 | 56%
COC(=O)c1ccccc1NC(=O)CCCn1nc([N+](=O)[O-])cc1C | 1 | -9% | 0%[46.1 µM] | 9%[46.1 µM] | -2 | -17%
CCCCC/C=C\C/C=C\C/C=C\C/C=C\CCCC(=O)NCc1ccc(O)c(OC)c1 | 47 | x | x | x | 18 | x
N/C(=N\NC(=O)c1cccc(F)c1)c1cc2ccccc2oc1=O | 34* | 24% | x | x | 26* | 17%
COc1ccc(-c2cc(N)n(S(=O)(=O)c3c(F)c(F)c(F)c(F)c3F)n2)cc1OC | 33* | u | u | 2.3µM* | 14* | u
COc1ccc(Oc2ccc(/C=C/C(=O)c3cccc(OC)c3)cc2[N+](=O)[O-])cc1 | -12 | u | u | u | -3 | 32µM*
CS(=O)(=O)N1CCN(c2ccc(NC(=O)COc3ccccc3[N+](=O)[O-])cc2)CC1 | -16 | -12% | 3% | -4% | 4 | -17%
SMILES | Shiga toxin inh | HCV inhibitor | Lassa entry inh | MARV entry inh | Cycloheximide cs | FMDV inh
CN1C(=O)/C(=C/c2cc3c(cc2Br)OCO3)NC1=S | -5 | 19% | 4%[46.1 µM] | u | -7 | -21%
Cc1ccc(-c2cc(C(=O)O)n[nH]2)o1 | -4 | 14% | u | 8% | -2 | -10%
C=CCN(CC=C)S(=O)(=O)c1ccc(NC(=S)NC(=O)c2ccco2)cc1 | 34 | u | u | u | 5 | u
Cc1ccc(O)c(C(=O)/C=C/c2ccc3c(c2)OCCO3)c1 | 142* | -26% | x | x | 33* | -26%
C=CCNC(=S)Nc1ccc(Br)cc1F | 1 | u | -6% | -10% | 19 | 40%
CCC(CC)C(=O)Nc1cc(C(=O)OC)ccc1C(=O)OC | -2 | -22% | -2% | 22% | -2 | -20%
O=C(NC1CC1)c1cc2ccccc2o1 | 43* | 3% | x | x | 15* | 13%
COC(=O)c1cc(NC(=O)c2cccc(Cl)c2)c(=O)oc1/C=C/Nc1cc(C)cc(C)c1 | 57* | x | x | x | 16 | x
O=C(NC1CCCCC1)c1ccc(-c2ccccc2[N+](=O)[O-])o1 | 105* | u | -19%[46.1 µM] | u | 44* | 0%
Cn1c(SCC#N)nnc1-c1ccc2c(c1)OCO2 | -3 | 22% | -8% | -9% | -2 | -21%
COc1ccc2c(c1)sc1nc(-c3ccccc3)cn12 | -27 | u | 0.5µM* | 0.71µM* | -9 | 7.9µM*
Cc1cc(OC(=O)c2c(C)cc(O)cc2O)cc(O)c1C(=O)O | x | 20% | x | x | x | u
COc1cccc(C(=O)CN2CCC(NC(=O)NC3CCCCC3)CC2)c1 | 1 | -2% | -5% | -4% | -3 | -5%
COc1ccc(OC)c(/C=C/C(=O)Nc2cccc(S(=O)(=O)NC3=NCCCCC3)c2)c1 | x | u | x | x | x | -2%
CCOC(=O)c1[nH]c2ccccc2c1NC(C)=O | -7 | 8% | x | x | -4 | -13%
COc1ccc(/C=C/C(=O)c2ccc3c(c2)OCCO3)cc1[N+](=O)[O-] | 8 | 32µM* | -6% | u | -1 | u
O=c1c(N2CCN(c3ccccc3)CC2)csc2ccc(Cl)cc12 | x | x | -11%[46.1 µM] | x | x | 18%
CCC(C)Oc1cccc(C(=O)Nc2ccccc2N2CCOCC2)c1 (centres undefined) | 13 | 7.1µM* | u | -13% | 2 | -5%
Cn1c(SCC(=O)c2ccccc2)nnc1-c1ccco1 | 63* | -9% | 16% | 12% | 41* | 30%
Cn1cc(Cl)c(C(=O)NC2CCCCCC2)n1 | 23* | 2% | 9% | u | 14* | x
Cn1nnnc1SCc1nnc(-c2ccc(Cl)cc2)o1 | 56* | -5% | 8% | u | 29* | 21%
Cc1ccc(-c2cc3ccccc3nc2N)cc1 | 71* | u | x | x | 18* | 8%
O=C1CSCC(=O)N1Cc1ccc(Cl)c(Cl)c1 | -10 | 8% | 15%[46.1 µM] | -12%[46.1 µM] | -4 | -17%
COc1ccc(NC(=O)COc2ccc(-c3ccccc3)cc2)cc1 | x | 5% | x | x | x | -22%
O=C(Nc1ccccc1O)c1ccc(Cl)cc1 | 95* | -17% | 17% | u | 42* | 24%
O=C(CNS(=O)(=O)c1ccc(Cl)cc1)NNC(=O)c1cccnc1 | -8 | 24% | -3% | 6%[46.1 µM] | -1 | 9%
CC1CCC(C(C)C)C(O)C1 (centres undefined) | -3 | x | x | x | -8 | x
O=[N+]([O-])c1ccccc1N/N=C\c1ccccc1Cl | 41* | 5% | u | u | 26* | 33%
